{"source": "PubChem BioAssay (EPA / NIEHS)", "note": "Inconclusive results are not listed. The source made the active and inactive calls. The calls were made as follows: active = hit-call score of the fitted dose curve at least 0.9, where 1 is the maximum; inconclusive = response in the unintended direction; inactive = score below 0.9.", "data": [{"assay": "ATG_M_19_TRANS: Attagene TRANS-FACTORIAL HepG2 Assay for M19 Transcription Factor (Internal Marker) (AID 2282974)", "conditions": "HepG2 Attagene TRANS-FACTORIAL M19 internal marker reporter", "experimental": "ATG_TRANS is a cell-based, multiplexed-readout assay that uses HepG2, a human liver cell line, with measurements taken at 24 hours after chemical dosing in a 24-well plate.ATG_M_19_TRANS is one of 30 assay component(s) measured or calculated from the ATG_TRANS assay. It is designed to make measurements of mRNA induction, a form of inducible reporter, as detected with fluorescence intensity signals by Reverse transcription polymerase chain reaction (RT-PCR) and Capillary electrophoresis technology.Data from the assay component ATG_M_19_TRANS was analyzed into 1 assay endpoint. This assay endpoint, ATG_M_19_TRANS, was analyzed in the positive analysis fitting direction relative to DMSO as the negative control and baseline of activity. Using a type of inducible reporter, measures of mRNA for gain-of-signal activity can be used to understand the background control at the transcription factor-level as they relate to the gene . Furthermore, this assay endpoint can be referred to as a secondary readout, because this assay has produced multiple assay endpoints where this one serves a background control function. To generalize the intended target to other relatable targets, this assay endpoint is annotated to the background measurement intended target family, where the subfamily is internal marker.\nHuman liver HepG2 cells are transiently transfected with multiple reporter transcription units (MRTUs) in 6-well plates using FuGene 6 reagent (Roche; 3 ml FuGene/1 mg DNA). The MRTU constructs are regulated by a cis-regulating element (promoter). […] A major difference between the CIS and TRANS system is that in CIS activities of endogenous TFs are measured, whereas the TRANS assay evaluates changes in activities of exogenous, chimeric NR-Gal4 proteins. […] At the end of 24 hour incubation, total RNA was isolated using TriZol reagent (Invitrogen). The isolated RNA is then reverse-transcribed using oligo(dT) primer and Mo-MLV reverse transcriptase (Invitrogen) with DNAse I (Ambion) treatment for 30 min. The one-tenth of the produced cDNA was amplified by PCR using Taq DNA polymerase (Invitrogen) and two reporter sequence-specific primers. The PCR products were fluorescently labeled by primer extension with 6-arboxyfluorescein (6-FAM) 5'-labeled reporter sequence-specific primer (2 min at 95 C, 20 s at 68 C and 10 min at 72 C) and these products were digested with 5U of HpaI (New England Biolabs) for 2h at 37 C. The fragments were purified using Qiaquick PCR columns (Qiagen), analyzed on an ABI 3130xL genetic analyzer (Applied Biosystems) with peak positions identified by using a set of X-rhodamine (ROX)-labeled MapMarker1000 molecular weight standards (BioVentures). The raw capillary electrophoresis data was processed using Attagraph software (Attagene).", "values": [{"smiles": "CCCCCCCCCCC", "outcome": "inactive"}, {"smiles": "COc1cc(C=O)ccc1O", "outcome": "inactive"}, {"smiles": "NCCO", "outcome": "inactive"}, {"smiles": "Nc1ccc(S(=O)(=O)c2ccc(N)cc2)cc1", "outcome": "inactive"}, {"smiles": "Cc1cccc(C)c1O", "outcome": "inactive"}, {"smiles": "c1cc(-c2ccncc2)ccn1", "outcome": "inactive"}, {"smiles": "COc1cccc2c1C(=O)c1c(O)c3c(c(O)c1C2=O)C[C@@](O)(C(=O)CO)C[C@@H]3O[C@H]1C[C@H](N)[C@H](O)[C@H](C)O1", "outcome": "inactive"}, {"smiles": "Cc1oc(-c2ccccc2)nc1CCOc1cccc2c1ccn2CCC(=O)O", "outcome": "inactive"}, {"smiles": "CN[C@H]1CC[C@@H](c2ccc(Cl)c(Cl)c2)c2ccc(S(N)(=O)=O)cc21", "outcome": "inactive"}, {"smiles": "CCOC(=O)C(C)(C)Oc1ccc(Cl)cc1", "outcome": "inactive"}, {"smiles": "COc1ccc2c(c1)c(CC(=O)O)c(C)n2C(=O)c1ccc(Cl)cc1", "outcome": "inactive"}, {"smiles": "NC(=O)Cn1c(=O)cc(CCN2CCN(c3nccc4sccc34)CC2)c2ccc(F)cc21", "outcome": "inactive"}, {"smiles": "CNCc1cc(F)ccc1Oc1ccc(Cl)c(Cl)c1", "outcome": "inactive"}, {"smiles": "CCCCOC(=O)CCCCCCCCC(=O)OCCCC", "outcome": "inactive"}, {"smiles": "COc1cc(/C=C/C(=O)CC(=O)/C=C/c2ccc(O)c(OC)c2)ccc1O", "outcome": "inactive"}, {"smiles": "CC(C)(C)c1cc(O)c(C(C)(C)C)cc1O", "outcome": "inactive"}, {"smiles": "O=C(O)Cc1ccccc1Nc1c(Cl)cccc1Cl", "outcome": "inactive"}, {"smiles": "CN1CCN(Cc2cc(-c3ccc4[nH]c(=O)oc4c3)co2)[C@@H](c2ccc(F)cc2)C1", "outcome": "inactive"}, {"smiles": "Cc1c(C(=O)O)c(O)cc2c1C(=O)c1c(O)c([C@@H]3O[C@H](CO)[C@@H](O)[C@H](O)[C@H]3O)c(O)c(O)c1C2=O", "outcome": "inactive"}, {"smiles": "CCCCCCOCCO", "outcome": "inactive"}, {"smiles": "CCc1c(C(=O)NN2CCCCC2)nn(-c2ccc(Cl)cc2Cl)c1-c1ccc(Br)cc1", "outcome": "inactive"}, {"smiles": "O=C(OCCCCCOC(=O)c1ccccc1)c1ccccc1", "outcome": "inactive"}, {"smiles": "C[Si]1(C)O[Si](C)(C)O[Si](C)(C)O[Si](C)(C)O1", "outcome": "inactive"}, {"smiles": "Cc1ccc(Cl)cc1", "outcome": "inactive"}, {"smiles": "CCCCc1ccc2c(n1)[C@@H](c1ccc(OC)cc1C[C@H](C)C(=O)O)[C@H](C(=O)O)[C@H]2c1ccc2c(c1)OCO2", "outcome": "inactive"}, {"smiles": "O=c1c(O)c(-c2ccc(O)c(O)c2)oc2cc(O)cc(O)c12", "outcome": "inactive"}, {"smiles": "O=c1[nH]cc(F)c(=O)[nH]1", "outcome": "inactive"}, {"smiles": "COCCOCCOC", "outcome": "inactive"}, {"smiles": "COc1ccc(S(=O)(=O)N2C(=O)[C@@](c3ccccc3OC)(N3C[C@H](O)C[C@H]3C(=O)N(C)C)c3cc(Cl)ccc32)c(OC)c1", "outcome": "inactive"}, {"smiles": "C=CCOC(=O)c1ccccc1C(=O)OCC=C", "outcome": "inactive"}, {"smiles": "CCCCCCC(=O)OCC", "outcome": "inactive"}, {"smiles": "CCOc1ccc2c(c1)C(C)=CC(C)(C)N2", "outcome": "inactive"}, {"smiles": "CC(=O)OCCOCCOCCOC(C)=O", "outcome": "inactive"}, {"smiles": "CCCCCCCCCCCC(=O)OC", "outcome": "inactive"}, {"smiles": "CCCCCCCCCCCCCCCCCC(=O)O", "outcome": "inactive"}, {"smiles": "CCCCCCCCCCCCCO", "outcome": "inactive"}, {"smiles": "C=CCc1ccc(O)c(OC)c1", "outcome": "inactive"}, {"smiles": "CC1(C)NC(=O)NC1=O", "outcome": "inactive"}, {"smiles": "COc1cc(-c2nc(NC(=O)c3cc4cc(C)cc(C)c4n3CC(=O)O)sc2CCC2CCCCC2)c(OC)cc1Cl", "outcome": "inactive"}, {"smiles": "O=C(O)CCCCC(=O)O", "outcome": "inactive"}]}]}
